SMILES strings stand for the structures. Screen size: about 350,000 compounds; about 7,000 (2%) were called active. Shown is part of a subset that was picked to be rich in actives. Values without a mark were called inactive. No stated cut-off is given here; in the data, active means activation above about 40%; inconclusive means no clear call, values can overlap the other calls; inactive means below that.

This experiment is described as follows: raisers of Bmi1 knock-in reporter signal – mouse ES cells, Bmi1 luciferase knock-in, single point, esBAF inhibitor project, primary screen (AID 602393).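 Further: 0% = median of the plate's neutral control wells and 100% = double that signal; a rise in the Bmi1 reporter signal indicates esBAF inhibition.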 To be noted: 24 h, at 12.5 µM, stronger effect = higher value, 100% = twice the neutral-well signal.
As to `COCC#Cc1cnc2c(c1)C(=O)N([C@@H](C)CO)C[C@@H](C)[C@H](CN(C)C(=O)c1cnccn1)O2`, the reporter increase was 3.45%.

For `CCCC(=O)Nc1ccc2c(c1)C(=O)N(C)C[C@H](OC)[C@H](C)CN(CCc1ccccc1)[C@H](C)CO2`, the reporter increase is -0.112%.

Take `O=C(C1CCC1)N1CCCCN2[C@H](CO)[C@H](c3ccc(-c4cccc(F)c4)cc3)[C@H]2C1`: the reporter increase was -5.73%.

`CCC(C(=O)OC)n1cnc2c(oc3ccccc32)c1=O` (stereo not given): the reporter increase was 2.51%.

Turning to `COCC(=O)N1C[C@@H]2[C@H](c3ccccc31)[C@@H](CO)N2C(=O)C1CC1`, the reporter increase was -6.95%.

Regarding `O=C(CN1CCN(c2ccc(O)cc2)CC1)Nc1ccc(-c2ccccc2)cc1`, the reporter increase is -6.35%.

Consider `C[C@@H](O)C#Cc1cnc2c(c1)C(=O)N([C@@H](C)CO)C[C@H](C)[C@H](CN(C)C(=O)c1ccccc1F)O2`, for which the reporter increase was -1.43%.

For `O=C(/C=C/c1ccc(Cl)cc1Cl)NCc1ccco1`, the reporter increase was 44.2% (active).

Consider `C[C@H](CO)N1C[C@H](C)[C@@H](CN(C)CC2CCCCC2)Oc2ccc(NS(=O)(=O)c3cccs3)cc2CC1=O`, for which the reporter increase is -1.82%.

As to `COc1ccc(C(=O)NC2CC(C)(C)NC(C)(C)C2)cc1OC`, the reporter increase is 0.227%.

In the case of `COc1cc2ccccc2cc1C(=O)Nc1ccncc1`, the reporter increase is 60% (active).

For the compound `Cc1ccc(S(=O)(=O)NCC[C@@H]2CC[C@H](NC(=O)c3ccccn3)[C@H](CO)O2)cc1`, the reporter increase is 1.61%.

Consider `COc1ccc(N(CCC(=O)NCCc2ccccc2)S(=O)(=O)c2ccc(C)cc2C)cc1`, for which the reporter increase is 77.9% (active).

Regarding `N#C[C@H]1[C@@H](c2ccc(C3=CCCCC3)cc2)[C@@H](CO)N1C(=O)NC1CCCCC1`, the reporter increase is 7.57%.

For the compound `C[C@@H]1CN([C@H](C)CO)C(=O)Cc2cc(NC(=O)C3CCCCC3)ccc2O[C@@H]1CN(C)S(C)(=O)=O`, the reporter increase was -5.11%.

With `CC(C)Nc1nnc(SCC(=O)/C=C2\N(C)c3ccccc3C2(C)C)s1`, the reporter increase was -0.0975%.

As for `COc1cc(NC(=O)COC(=O)c2ccc([N+](=O)[O-])s2)cc(OC)c1OC`, the reporter increase is -3.17%.

On to `O=C(NCCCn1ccnc1)c1cc(-c2ccccc2)on1`, for which the reporter increase is 47.2% (active).

For the compound `Cc1ccc(-c2nc3ccc(Br)cn3c2Cc2ccccc2C(F)(F)F)cc1`, the reporter increase is 58.8% (active).

With `N#C/C=C1\Sc2ccccc2C(=O)N1CC(=O)N1CCN(S(=O)(=O)c2ccccc2)CC1`, the reporter increase was 76.9% (active).

Turning to `CCc1ccc(NC(=O)Cn2nnc(C(=O)NCc3ccc4c(c3)OCO4)c2N)cc1`, the reporter increase was -0.239%.

For the compound `CN1CCN(C(=O)C[C@H]2C[C@H]3c4cc(NC(=O)Nc5ccccc5F)ccc4O[C@H]3[C@H](CO)O2)CC1`, the reporter increase is 2.41%.

For the compound `O=C(CC(F)(F)F)N1C[C@H]2[C@@H](c3ccccc31)[C@H](CO)N2C(=O)Cc1cccnc1`, the reporter increase was -1.13%.

Consider `O=C(C[C@@H]1C=C[C@@H](NC(=O)c2cccnc2)[C@H](CO)O1)NCCN1CCCCC1`, for which the reporter increase was -3.44%.

On to `Cc1nc2ccc(C(=O)N/N=C/c3ccc(O)cc3)cc2[nH]1`, for which the reporter increase is -6.33%.

As for `COc1cccc(C(=O)OCC(=O)c2[nH]c(C)c(C(C)=O)c2C)c1`, the reporter increase is 8.69%.

As to `COCC(=O)Nc1ccc2c(c1)[C@H]1C[C@H](CC(=O)NCc3ccccn3)O[C@H](CO)[C@H]1O2`, the reporter increase is 0.452%.

Turning to `O=C(Cc1ccncc1)NCC[C@H]1CC[C@H](NC(=O)C2CC2)[C@H](CO)O1`, the reporter increase was -2.52%.

Consider `CC(C)Cc1cc(C(=O)Nc2cc(Br)ccc2O)no1`, for which the reporter increase is 30.6%.

Consider `COc1ccc(/C(C)=N/NC(=O)c2ccc3nc[nH]c3c2)cc1`, for which the reporter increase was -4.25%.

`C[C@@H](O)C#Cc1cnc2c(c1)C(=O)N([C@@H](C)CO)C[C@H](C)[C@@H](CN(C)CC1CCCCC1)O2`: the reporter increase is -1.99%.

Regarding `CCCNC(=O)N[C@H]1C=C[C@@H](CC(=O)NC2CCCCC2)O[C@H]1CO`, the reporter increase is 0.216%.

`CO[C@H]1CN(C)C(=O)c2ccc(NC(=O)c3cccc(Oc4ccccc4)c3)cc2OC[C@@H](C)NC[C@H]1C`: the reporter increase is -1.39%.

As for `CO[C@H]1CN(C)C(=O)c2cc(NC(=O)NC(C)C)ccc2OC[C@H](C)N(C(=O)CN(C)C)C[C@H]1C`, the reporter increase is -0.455%.

Take `C/C(=N\Nc1nc2ccccc2[nH]1)c1cccs1`: the reporter increase was 67.6%.

Take `Cc1cccc(NC(=O)/C=C/c2ccc3c(c2)OCO3)n1`: the reporter increase is 9.44%.

With `CO[C@@H]1CN(C)C(=O)c2cc(NS(C)(=O)=O)ccc2OC[C@H](C)N(C(=O)C2CC2)C[C@@H]1C`, the reporter increase was 0.928%.

As for `O=C1N=C(N2CCOCC2)S/C1=C\C=C/c1ccccc1`, the reporter increase is 55.8% (active).

With `COc1cc(Cl)ccc1OCc1cc(C(=O)N(C)CCc2c(C)n[nH]c2C)no1`, the reporter increase is 14.1%.

Take `Cc1cccc(NC(=O)COc2ccc(Br)cc2C)n1`: the reporter increase was 35.7%.

On to `C[C@@H]1CN([C@@H](C)CO)S(=O)(=O)c2ccc(C#Cc3cccnc3)cc2O[C@@H]1CN(C)C`, for which the reporter increase is -4.81%.

With `O=c1cc(Cn2nnc(-c3ccc(Cl)cc3)n2)nc2sccn12`, the reporter increase was 7.92%.

As to `C[C@@H]1CCCCO[C@H](CN(C)C(=O)NC2CCCCC2)[C@H](C)CN([C@@H](C)CO)C(=O)c2cc(NC(=O)Nc3ccc(F)cc3)ccc2O1`, the reporter increase is 3.4%.

Turning to `COc1cccc(NC(=O)Nc2ccc3c(c2)C(=O)N(C)[C@@H]2CC[C@@H](CC(=O)NCCc4ccccc4)O[C@H]2CO3)c1`, the reporter increase is 4.83%.

For `COc1ccc(S(=O)(=O)Nc2cccc3c2O[C@@H](CN(C)C(=O)NC(C)C)[C@H](C)CN([C@@H](C)CO)C3=O)cc1`, the reporter increase is -7.18%.

Turning to `Cc1cc(NC(=O)c2ccc(F)cc2)ccc1NC(=O)c1ccco1`, the reporter increase was -3.11%.

On to `CCC(=O)N1[C@@H]2CN(C(=O)Nc3ccc(Cl)cc3)c3ccccc3[C@@H]2[C@@H]1CO`, for which the reporter increase was 7.74%.

Regarding `CCOC(=O)c1ccc(-c2ccc(C(=O)Nc3cccnc3)o2)cc1`, the reporter increase was 58.2% (active).

Take `O=C(C[C@@H]1CC[C@H](NC(=O)C2CC2)[C@@H](CO)O1)NCc1ccncc1`: the reporter increase was -3.99%.

For `CC1(C(=O)Nc2cccc(Oc3ccccc3)c2)CCN1Cc1ccccc1Cl` (stereo not given), the reporter increase is -0.493%.

Consider `O=C(C[C@@H]1CC[C@@H](NC(=O)C2CCOCC2)[C@H](CO)O1)Nc1ccc(-c2ccccc2)cc1`, for which the reporter increase is 8.43%.

Take `CCC(=O)Nc1ccc(C(=O)Nc2cc(C)on2)cc1`: the reporter increase is 15.4%.

Turning to `CN(C)c1ccc(CNC23CN4CN(CN(C4)C2)C3)cc1`, the reporter increase is 2.1%.

Take `C[C@@H]1CN([C@@H](C)CO)C(=O)Cc2cc(NC(=O)CCN3CCOCC3)ccc2O[C@@H]1CN(C)C(=O)Nc1cccc2ccccc12`: the reporter increase is -0.153%.

`C[C@@H]1CN([C@@H](C)CO)C(=O)Cc2cc(NC(=O)CCCCCC(=O)Nc3ccccc3N)ccc2O[C@H]1CN(C)Cc1ccc(Cl)c(Cl)c1`: the reporter increase was -6.35%.

With `COc1ccccc1NC(=O)C1CCCN(c2cc(C)nc3ncnn23)C1` (stereo not given), the reporter increase is -8.67%.

As to `CO[C@H]1CN(C)C(=O)c2cc(NC(=O)Nc3cccc(F)c3)ccc2OC[C@@H](C)N(C)C[C@@H]1C`, the reporter increase is 1.05%.

Regarding `Clc1ccccc1SCc1nc2ccccc2[nH]1`, the reporter increase was 53% (active).

As for `COc1cc(/C=C(\C#N)c2nc3ccccc3[nH]2)ccc1O`, the reporter increase was 54.9% (active).

For the compound `CCCC(=O)Nc1ccc2c(c1)C(=O)N(C)[C@@H]1CC[C@H](CC(=O)NCCN3CCCCC3)O[C@@H]1CO2`, the reporter increase was 0.938%.

In the case of `CCCN(C)C[C@H]1Oc2ncc(-c3cccnc3)cc2C(=O)N([C@@H](C)CO)C[C@@H]1C`, the reporter increase is 5.67%.

In the case of `CO[C@@H]1CN(C)C(=O)c2cc(NC(=O)Nc3cccc(Cl)c3)ccc2OC[C@@H](C)N(C)C[C@@H]1C`, the reporter increase is -1.87%.

For the compound `Cc1nc2ccccc2c(=O)n1NC(=O)c1ccc(Cl)c([N+](=O)[O-])c1`, the reporter increase was 3.65%.

Take `CO[C@H]1CN(C)C(=O)c2cc(NS(C)(=O)=O)ccc2OC[C@@H](C)N(C)C[C@@H]1C`: the reporter increase was 0.827%.

`Cc1cc(NC(=O)COc2ccc(Cl)cc2Cl)n(CCC#N)n1`: the reporter increase was 97.9% (active).

Turning to `COc1ccc([C@H]2CC(=O)C=C(c3ccc(C)cc3)C2)cc1`, the reporter increase is 8.3%.

Turning to `CCOC(=O)c1c(C)nc(-c2ccccc2)nc1NC(=O)C(C)C`, the reporter increase is 42.3% (active).

For `O=S(=O)(NCCOc1cccc2cccnc12)c1ccc(F)cc1`, the reporter increase is 11.1%.

For `Cc1ccc(SCC(=O)NC(=O)NCc2ccco2)c(C)c1`, the reporter increase was -6.07%.

With `CC(=O)N(C)C[C@@H]1Oc2ncc(-c3ccccc3F)cc2C(=O)N([C@H](C)CO)C[C@@H]1C`, the reporter increase was -1.47%.

As for `COCC(=O)Nc1ccc2c(c1)C(=O)N(C)C[C@H](OC)[C@@H](C)CN(C(=O)Cc1cccnc1)[C@@H](C)CO2`, the reporter increase was -0.572%.

Consider `CO[C@H]1CN(C)C(=O)c2ccc(NC(=O)C3CCCC3)cc2OC[C@@H](C)NC[C@@H]1C`, for which the reporter increase is 0.309%.

As to `CN(c1cccc(NC(=O)Nc2ccc(Cl)cc2)c1)S(C)(=O)=O`, the reporter increase was 50.6% (active).

For the compound `CCc1ccc(/C=C2\SC(N3CCOCC3)=NC2=O)cc1`, the reporter increase was 6.21%.

On to `C[C@@H]1CN([C@@H](C)CO)C(=O)c2cc(C#CCN(C)C)cnc2O[C@@H]1CN(C)Cc1ccccn1`, for which the reporter increase is -9.33%.

These data come from PubChem BioAssay AID602393 (Broad Institute, 2012).
